These results are taken from PubChem BioAssay (EPA / NIEHS).

The structures appear in SMILES notation. The source made the active and inactive calls. Rule for the calls: active = hit-call score of the fitted dose curve at least 0.9, where 1 is the maximum; inactive = score below 0.9.

Read-out in this test: Cytochrome P450 (CYP24A1), CYP24A1 (gene 1591)
The experiment in a line: LTEA_HepaRG_CYP24A1: Life Technologies and Expression Analysis (LTEA) Assay for Cytochrome P450 (CYP24A1) using HepaRG (AID 2283478). The note with it: mRNA level, 48 h; actives raise or lower the signal. In short, it runs like this:
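Differentiated HepaRG cells, pre-cultured 48 h, were exposed in duplicate for 48 h in serum-free induction medium to 8 half-log concentrations (top 100 uM, 0.5% DMSO). CYP24A1 mRNA was quantified by TaqMan qRT-PCR, normalized to ACTB/GAPDH/POLR2A, fitted bidirectionally versus DMSO.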
With `CCN(CC)C(=O)SCc1ccc(Cl)cc1`, the outcome was inactive. As to `CC1(C)C(C=C(Cl)Cl)C1C(=O)OC(C#N)c1ccc(F)c(Oc2ccccc2)c1` (stereo not given), the compound was called inactive. To `O=C(O)COc1ccc(Cl)cc1Cl` belongs “inactive”; to `CCC(C)(C)C(=O)OC1=C(c2ccc(Cl)cc2Cl)C(=O)OC12CCCCC2`, “inactive”. `CCCN(CCC)c1c([N+](=O)[O-])cc(C(F)(F)F)cc1[N+](=O)[O-]`: the call was inactive. With `CNC(=O)/C=C(\C)OP(=O)(OC)OC`, the result was inactive. For the compound `O=C(O)C(F)(F)C(F)(F)C(F)(F)C(F)(F)C(F)(F)C(F)(F)C(F)(F)F`, the result was inactive.

For the compound `CCCN(CCOc1c(Cl)cc(Cl)cc1Cl)C(=O)n1ccnc1`, the result was inactive. Consider `CCc1ccc(C(=O)NN(C(=O)c2cc(C)cc(C)c2)C(C)(C)C)cc1`, for which the result was inactive.

For the compound `N#CN`, the compound was called inactive.

`CCOCN(C(=O)CCl)c1c(C)cccc1CC`: the call was inactive.

`O=S1OCC2C(CO1)C1(Cl)C(Cl)=C(Cl)C2(Cl)C1(Cl)Cl` (stereo not given): the call was inactive.

As for `CCC(C)(NC(=O)c1cc(Cl)c(C)c(Cl)c1)C(=O)CCl` (stereo not given), the result was inactive. With `O=C(Nc1ccccc1)Nc1cnns1`, the call was inactive.

With `CCC(C)Nc1c([N+](=O)[O-])cc(C(C)(C)C)cc1[N+](=O)[O-]` (stereo not given), the result was inactive. Take `Cc1[nH]c(=O)n(C(C)(C)C)c(=O)c1Cl`: the compound was called inactive. Turning to `Clc1ccccc1-c1nnc(-c2ccccc2Cl)nn1`, the result was inactive. In the case of `ClC1C(Cl)C(Cl)C(Cl)C(Cl)C1Cl` (stereo not given) it was “inactive”; in that of `C#CCN1C(=O)COc2cc(F)c(N3C(=O)C4=C(CCCC4)C3=O)cc21`, “inactive”.

For the compound `CC(C)(C)C(O)/C(=C\c1ccc(Cl)cc1Cl)n1cncn1` (stereo not given), the outcome was inactive.
